ERa SRC1 inh = ER-alpha (human) coactivator binding inhibition | P03372 | TR-FRET ER-alpha LBD / SRC-1 peptide, estradiol-bound | inhibition, % at 25.6 µM | actives 1.7% (n = 86,000) | AID 629; in the data active means inhibition above about 50%
FAK blocker = inhibitors of human focal adhesion kinase; biochemical FAK kinase activity assay; inhibition, %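 (tested at 7 µM)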; actives 0.84% (n = 97,000); in the data active means inhibition above about 19%
Target sequence (Q05397 whole entry, looked up): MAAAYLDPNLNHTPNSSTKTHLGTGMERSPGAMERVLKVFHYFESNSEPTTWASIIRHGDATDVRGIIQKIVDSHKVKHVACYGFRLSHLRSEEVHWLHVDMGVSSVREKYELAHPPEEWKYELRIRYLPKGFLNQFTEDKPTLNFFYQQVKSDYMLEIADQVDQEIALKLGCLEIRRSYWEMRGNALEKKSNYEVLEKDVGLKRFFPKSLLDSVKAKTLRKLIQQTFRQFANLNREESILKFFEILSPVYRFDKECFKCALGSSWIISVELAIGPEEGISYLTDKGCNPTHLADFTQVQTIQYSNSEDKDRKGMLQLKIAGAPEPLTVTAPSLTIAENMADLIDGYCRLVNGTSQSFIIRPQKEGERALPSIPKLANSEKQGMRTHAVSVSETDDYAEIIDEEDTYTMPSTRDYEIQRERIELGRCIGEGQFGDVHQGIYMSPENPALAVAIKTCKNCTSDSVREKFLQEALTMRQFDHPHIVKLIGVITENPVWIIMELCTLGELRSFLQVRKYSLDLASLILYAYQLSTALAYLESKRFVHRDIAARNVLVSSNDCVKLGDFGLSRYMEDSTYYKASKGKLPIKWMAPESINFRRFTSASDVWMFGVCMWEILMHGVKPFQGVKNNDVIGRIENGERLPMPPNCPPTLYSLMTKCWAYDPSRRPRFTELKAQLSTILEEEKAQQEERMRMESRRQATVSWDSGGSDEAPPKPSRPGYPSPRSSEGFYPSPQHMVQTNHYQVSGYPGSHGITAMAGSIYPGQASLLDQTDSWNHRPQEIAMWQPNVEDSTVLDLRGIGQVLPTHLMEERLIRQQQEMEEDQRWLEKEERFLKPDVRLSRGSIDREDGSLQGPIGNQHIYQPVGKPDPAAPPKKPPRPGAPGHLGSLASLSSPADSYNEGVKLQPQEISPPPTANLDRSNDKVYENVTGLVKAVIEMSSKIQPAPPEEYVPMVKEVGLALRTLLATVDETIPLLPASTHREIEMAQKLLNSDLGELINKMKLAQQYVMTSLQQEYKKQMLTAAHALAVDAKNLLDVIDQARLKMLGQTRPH
ERa coact pot = ER-alpha (human) coactivator binding potentiation | P03372 | TR-FRET ERalpha-LBD/SRC-Cy5 coactivator binding, 2 h; 100 = basal binding, no effect | coactivator binding (% of control), % at 25.6 µM | actives 1.3% (n = 86,000) | AID 639; in the data active means activity above about 200%;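 further: binding measured in presence of low estradiol as agonist stimulus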
ERb coact inh = blocks coactivator binding to human estrogen receptor beta; Q92731; actives 1.3% (n = 86,000); inhibition, % at 25.6 µM; TR-FRET ER-beta LBD / SRC1-Cy5 peptide binding; receptor agonist-loaded with 1 µM estradiol;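 active means compounds whose percent inhibition of the receptor-coactivator binding signal exceeds about 50% in the single-dose screen, limit read from the data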
Of the large screens only hits and unclear results are named; the others gave an inactive call; [ ] = another dose, or the depositor's remark. Hits are enriched below; roughly 3.2% of the tested compounds scored in any of these assays.

CC(=O)N1CCN(c2cc(N3CCc4ccccc4C3)c(F)cc2[N+](=O)[O-])CC1	none (no result: ERa SRC1 inh, ERa coact pot, ERb coact inh)
O=C(O)CCN(CCC(=O)O)c1ccccc1	none
COc1ccc(OC)c(/C=c2\sc3nc(-c4cccs4)nn3c2=O)c1	none
O=C(NC1CCCCC1)c1cccc(COCC(F)(F)F)c1	none
COc1cc(CNCc2ccccn2)ccc1OCc1ccc(Cl)cc1Cl	none (no result: ERa SRC1 inh, ERa coact pot, ERb coact inh)
COc1ccc(OCC(=O)Nc2cccc(-c3nc4ccccc4o3)c2)cc1	none
Cc1ccc2[nH]c(=S)cc(C)c2c1	ERb coact inh 60[fluorescence artefact?]
CCOC(=O)c1c(N)sc(=S)c2c1CCC2	ERa SRC1 inh 55[fluorescence artefact?], ERb coact inh 70
CCN(CC)C(=O)C1CCCN(C(=O)Nc2ccc(NC(=O)N3CCCC(C(=O)N(CC)CC)C3)cc2)C1 (configuration not stated)	none
COc1ccc(C(=O)Nc2ccccc2C(=O)NC(C(=O)NCc2ccco2)C(C)C)cc1 (configuration not stated)	ERa coact pot 242[fluorescence artefact?]
COc1ccccc1-c1nnc2n1N=C(c1ccc(O)c(O)c1)CS2	ERa SRC1 inh 60[fluorescence artefact?], ERb coact inh 75[fluorescence artefact?]
Oc1ccc(/C=N/n2c3ccccc3c3ccccc32)cc1	none (no result: ERa SRC1 inh, ERa coact pot, ERb coact inh)
COC(=O)c1ccc2c(=O)n(CC3CCCO3)c(SCC(=O)Nc3ccccc3Cl)nc2c1 (configuration not stated)	ERa SRC1 inh 57
CCOc1c2ccc(C(=O)NCC34CC5CC(CC(C5)C3)C4)cc2nn1CC	none (no result: ERa SRC1 inh, ERa coact pot, ERb coact inh)
Cc1ccc2nc(-c3ccc(SCC(=O)O)nc3)[nH]c2c1	none (no result: ERa SRC1 inh, ERa coact pot, ERb coact inh)
COc1nc2ccc(C)cc2cc1-c1noc(-c2cccnc2)n1	ERa coact pot 241[fluorescence artefact?]
COc1ccc2c(-c3ccccc3)cc3nnnn3c2c1	ERa coact pot 206
CC(C)(C)SCCNC(=O)c1ccc(NS(C)(=O)=O)cc1	none
COc1ccccc1OCC(=O)Nc1nc(-c2ccc(S(=O)(=O)N3CCOCC3)cc2)cs1	ERa coact pot 217[fluorescence artefact?]
O=S(=O)(NCCc1ccccn1)c1ccc(F)c(F)c1	none (no result: FAK blocker)
CC1CCN(Cc2ccc(NC(=O)C3CCN(c4nnc(-n5cccc5)s4)CC3)cc2)CC1	ERa SRC1 inh 85[fluorescence artefact?], ERb coact inh 72[fluorescence artefact?] (no result: FAK blocker)
Cc1ccc(-c2nnc(SCC(=O)N3CCOCC3)nc2-c2ccc(C)cc2)cc1	none
Cc1ccc(S(=O)(=O)N2CCCCC2)cc1C(=O)Nc1ncn[nH]1	ERa SRC1 inh 55, ERb coact inh 59 (no result: FAK blocker)
Cc1nc(SCC(=O)Nc2ccc(C)c(F)c2)c2oc3ccccc3c2n1	ERa coact pot 840[fluorescence artefact?]
COc1ccc(C)cc1NC(=O)Nc1ccc(Br)cn1	ERa coact pot 243
Cn1c(SCC(=O)Nc2ccccc2)nnc1-c1ccc(NC(=O)CCc2ccccc2)cc1	ERb coact inh 76[fluorescence artefact?]
CCCCN(C(=O)CNC(=O)c1ccco1)C(C(=O)NC1CCCC1)c1ccc(OC)cc1 (configuration not stated)	none
CC(=O)N(C(C)=O)c1ccc2nc(C)[nH]c(=O)c2c1	ERa coact pot 577[fluorescence artefact?]
Cc1ccc(OCc2nnc(NC(=O)c3ccco3)s2)c(C)c1	none
Cc1ccc(C(C(=O)NC2CCCC2)N(C(=O)Cc2cccs2)c2ccc(C)c(C)c2)o1 (configuration not stated)	none (no result: ERa SRC1 inh, ERa coact pot, ERb coact inh)
O=C(Nc1nc(-c2ccc(S(=O)(=O)N3CCCCCC3)cc2)cs1)c1ccccc1	ERa coact pot 696[fluorescence artefact?]
CC1(C)Cc2ccccc2-c2nnc(SCC(=O)Nc3nc4ccccc4s3)n21	ERa SRC1 inh 56[fluorescence artefact?]
CCCCc1cc2c(c(NC(C)=O)n1)c(=O)oc1ccccc12	ERa coact pot 270[fluorescence artefact?]
c1ccc(-n2nnnc2-n2cnc3ccccc32)cc1	none
COc1cc(NC(=O)CC2NCCNC2=O)cc(OC)c1 (configuration not stated)	none (no result: ERa SRC1 inh, ERa coact pot, ERb coact inh)
Cc1ccc2nc(NC(=O)CSCc3ccccc3)sc2c1	ERb coact inh 85[fluorescence artefact?]
Cc1ccc2c(c1)[nH]c1c(=O)n(Cc3ccccn3)cnc12	none
COc1cccc(OC)c1C(=O)N1CCN(c2ccccn2)CC1	ERb coact inh 52[fluorescence artefact?]
O=C(Nc1nc(-c2ccco2)c(-c2ccco2)s1)C1CC(=O)N(c2ccc3c(c2)OCCO3)C1 (configuration not stated)	ERb coact inh 71[fluorescence artefact?] (no result: FAK blocker)
CNc1ccc(Br)cc(C(=O)/C=C/c2cccc(OC)c2)c1=O	ERa SRC1 inh 66[fluorescence artefact?]
COc1cccc(-c2cc(C(=O)Nc3cc(C)nn3-c3ccccc3)no2)c1	ERa coact pot 455
O=C(Nc1cccc(-c2cnc3ccccc3n2)c1)c1ccco1	none
Cn1c(=O)c2c(nc(CN3CCCCC3)n2Cc2c(F)cccc2Cl)n(C)c1=O	none (no result: FAK blocker)
COc1ccccc1N(C(=O)c1snc(C(N)=O)c1N)C(C(=O)NCCC(C)C)c1ccco1 (configuration not stated)	none
Cn1cnnc1SCC(=O)NC(=O)NC1CCCC1	none (no result: FAK blocker)
Cc1sc(NC(=O)CSc2nnc(-c3ccc(F)cc3)o2)c(C#N)c1C	ERa SRC1 inh 52
Cc1ccc(CN(Cc2cc3cc(C)ccc3[nH]c2=O)C(=O)N2CCOCC2)cc1	ERa coact pot 484
CC(C)CN(CCC(=O)O)CC(C)C	ERb coact inh 60
CCN1CCc2nc(NC(=O)c3ccc4c(c3)OCCO4)sc2C1	ERa SRC1 inh 51[fluorescence artefact?]
Nc1c(C(=O)c2ccc(Br)s2)oc2ccccc12	none
O=C(C1CCN(c2nnc(-n3cccc3)s2)CC1)N1CCN(Cc2ccc3c(c2)OCO3)CC1	none (no result: FAK blocker)
O=C(Nc1nc2c(s1)CN(Cc1ccccc1)CC2)c1cccc(S(=O)(=O)N2CCc3ccccc32)c1	ERa coact pot 500[fluorescence artefact?]
O=C(Nc1ccc2oc(-c3ccccc3)nc2c1)c1ccccc1F	none
CCc1nnc(NC(=O)c2ccc(-c3ccc(Cl)cc3)o2)s1	ERa SRC1 inh 54[fluorescence artefact?], ERa coact pot 274[fluorescence artefact?]
COc1ccc(NC(=O)CN(c2cc(C)cc(C)c2)S(=O)(=O)c2c(C)noc2C)cc1OC	none (no result: FAK blocker)
CCOC(=O)c1c(NC(=O)CSc2nnc(CNC(=O)c3ccco3)n2C)sc2c1CCC2	ERa SRC1 inh 65
CN(CC(=O)NC1CCCCCC1)S(=O)(=O)c1ccc2c(c1)n(C)c(=O)c(=O)n2C	none
CCOc1cc(OCC)cc(C(=O)O)c1	ERa SRC1 inh 99[fluorescence artefact?]
O=C(CCC1N=C2c3ccccc3N=C(SCc3cccc(Cl)c3)N2C1=O)NCc1ccco1 (configuration not stated)	ERa coact pot 257[fluorescence artefact?]
COCC(=O)Nc1nc2ccc(C)cc2s1	none
N#Cc1cc2c(=O)n3ccccc3nc2n(CCCn2ccnc2)c1=N	ERb coact inh 56
O=C(NC(=O)c1ccc(Cl)cc1)Nc1cc(N2CCCCC2)ncn1	ERa SRC1 inh 72[fluorescence artefact?], ERa coact pot 243, ERb coact inh 65[fluorescence artefact?]
N#Cc1cc2c(=O)n3ccccc3nc2n(CC2CCCO2)c1=N (configuration not stated)	none
CCOC(=O)C1=C(C)OC(N)=C(C#N)C1c1cc2cc(C)ccc2nc1N1CCCCC1 (configuration not stated)	ERa coact pot 318[fluorescence artefact?]
O=c1cc(O)nc(SC23CC4CC(CC(C4)C2)C3)[nH]1	none
CCOC(=O)/C=C1\SCC(=O)N1CC(=O)c1ccc[nH]1	ERa SRC1 inh 87[fluorescence artefact?], ERb coact inh 64[fluorescence artefact?]
CC(C)CC(=O)Nc1ccc(C(=O)COc2ccc(-c3nnco3)cc2)cc1	ERa SRC1 inh 70
CC1(C)CC(=O)C=C(NC2CCCCCCC2)C1	ERa SRC1 inh 95[fluorescence artefact?]
CCOc1ccc(C(=O)C2CCN(CC(=O)Nc3ccccc3N3CCOCC3)CC2)cc1	none

Screens (PubChem)
